Measurements from PubChem BioAssay AID894 (National Center for Advancing Translational Sciences (NCATS), 2007).
Among all 150,000 compounds or so, about 6,500 (4.3%) were called active. Inconclusive results (about 12%) are left out. The sample as a whole holds a higher share of actives than the screen did. Unmarked numbers belong to inactive results. Calls follow the shape of the dose curve; as a rule, active = well fitted inhibition curve with a large enough effect (not every such curve was filed as active); inconclusive = small, poorly fitted or top-dose-only effect, or another doubt; inactive = no such curve, though single readings can be large or run the other way.

Biological target: 15-hydroxyprostaglandin dehydrogenase [NAD(+)] (Homo sapiens) (UniProt P15428)
Sequence (P15428 whole entry, looked up): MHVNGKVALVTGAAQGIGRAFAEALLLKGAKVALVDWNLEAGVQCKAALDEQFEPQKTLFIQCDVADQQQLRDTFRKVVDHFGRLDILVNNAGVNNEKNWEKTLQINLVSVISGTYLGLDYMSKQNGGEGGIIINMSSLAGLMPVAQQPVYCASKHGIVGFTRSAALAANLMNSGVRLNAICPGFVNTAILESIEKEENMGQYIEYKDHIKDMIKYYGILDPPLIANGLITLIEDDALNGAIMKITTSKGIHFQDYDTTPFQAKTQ
Assay: qHTS Assay for Inhibitors of HPGD (15-Hydroxyprostaglandin Dehydrogenase)
Settings: purified HPGD, NADH fluorescence kinetic, PGE2 substrate; activity change, negative = inhibition: active compounds read low
Method in brief: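 NADH formation kinetics: reaction with 30 uM PGE2 and 1 mM NAD+ (final), 20 nM enzyme, Tris-HCl pH 8 with Tween 20, after 15 min compound preincubation at room temperature. Fluorescence change, last versus first of five reads.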
% is scaled to controls: 0 for no effect and ±100 for the full control effect; potency is read from the fitted curve at half-maximal effect.

Point of comparison: `NC(=O)C1CCN(C(=O)c2ccc(-c3ccccc3)cc2)CC1`, activity change, negative = inhibition -4.39%. Against it:
- CCCCC/C=C\C/C=C\CCCCCCCCCC(N)=O — lower, -6.01%
- COc1ccc(NC(=S)NC2CCS(=O)(=O)C2)cc1 (stereo not given) — lower, -7.38%
- Clc1ccc(CSc2nnc(/C=C/c3ccccc3)o2)c(Cl)c1 — lower, -24.9%
- O=c1[nH]nc(CSCc2ccccc2Cl)[nH]1 — higher, -4.38%
- CCOC(=O)Cc1csc(NC(=O)CSc2ccc(Br)cc2)n1 — higher, -1.05%
- CCOC(=O)CNC(=O)/C=C/c1c(Cl)cccc1Cl — lower, -4.86%
- Cc1cccc2cc(CN(C(=O)c3cccs3)c3ccccc3)c(=O)[nH]c12 — lower, -18.7%
- Cc1ccsc1/C=N/n1c(=S)[nH]nc(C)c1=O — lower, -6.69%
- Brc1ccc(/C=N/N2CCN(C3c4ccccc4-c4ccccc43)CC2)s1 — higher, -4.34%
- Cc1ccc(-c2csc(-c3c[nH]c4ccccc34)n2)cc1 — lower, -7.14%
- CSC(=S)N/N=C/c1c[nH]c2ccccc12 — lower, -6.73%
- Cc1n[nH]c(=S)n1/N=C/c1ccc(Br)o1 — lower, -10%
- c1ccc(-c2noc(-c3cccs3)n2)nc1 — lower, -8.74%
- Cc1ccc2[nH]c(C(=O)O)c(NC(=O)c3ccccc3[N+](=O)[O-])c2c1 — lower, -8.36%
- COc1ccc(C(=O)NC2(C(F)(F)F)NC(=O)N(CCCc3ccccc3)C2=O)c(OC)c1OC (stereo not given) — higher, -2.88%
- Cc1cccc(C)c1NC(=O)CSc1ccc([N+](=O)[O-])cn1 — lower, -5.79%
- COc1ccccc1N1CCN(C(=O)C(=O)N/N=C/c2ccccc2F)CC1 — lower, -6.15%
- CC(C)=C(NC(=O)c1ccccc1)C(=O)N/N=C(\C)c1ccccc1O — lower, -7.72%
- Cc1cc(C)cc(NC(=S)NCCCN2CCOCC2)c1 — higher, -3.2%
- Cc1ccc2[nH]c(=O)c(CC=C(Cl)Cl)c(C)c2c1 — lower, -6.58%
- Cc1cc(C(=O)NNC(=S)Nc2ccccc2C)cs1 — lower, -17.5%
- COC(=O)C1=NNC2(c3ccc(C)cc3)C(=O)N(c3cccc(C)c3C)C(=O)C12 (stereo not given) — lower, -7.55%
- O=C(Cc1cccs1)N/N=C/c1ccc(OCc2ccccc2)cc1 — lower, -20.3%
- CCOc1ccc(/C=N/NC(N)=S)cc1 — lower, -6.57%
- CC1CCc2sc(C(=O)N/N=C/C3CCCCC3)cc2C1 (stereo not given) — lower, -7.97%
- O=C(Nc1ccccc1C(=O)NCCCn1ccnc1)c1ccc(Cl)cc1Cl — lower, -7.71%
- CCOc1ccc(NC(=O)CCC(=O)n2nc(C)cc2C)cc1 — lower, -8.1%
- CCOC(=O)CC(NC(=O)C1c2ccccc2Oc2ccccc21)c1ccc(C)cc1 (stereo not given) — higher, 6.16%
- CCOC(=O)C1=C(C)OC(N)=C(C#N)C1c1cncc(-c2ccc(F)cc2)c1 (stereo not given) — lower, -9.79%
- Cc1cnc(NC(=O)CSc2c(Cl)cccc2Cl)s1 — lower, -12.6%
- Cc1cnc(NC(=O)CSc2nnc(-c3ccccc3)n2Cc2ccccc2)s1 — lower, -9.73%
- CCCCC(O)(CCCC)C(=O)NN(C(=O)CCl)c1ccccc1 — lower, -6.18%
- O=C(NCCCO)/C(=C\C=C\c1ccccc1)NC(=O)c1ccccc1Cl — lower, -15.4%
- CC(C)(C)C(=O)NC(NC(=S)Nc1ccc(S(N)(=O)=O)cc1)C(Cl)(Cl)Cl (stereo not given) — higher, -0.407%
- CC(C)(C)C1CCC(=NNC(=O)c2cc(-c3ccccc3)n[nH]2)CC1 (stereo not given) — lower, -7.88%
- O=C(c1ccccc1-c1ccccc1)N1CCOCC1 — higher, -1.91%
- Cc1onc(-c2ccccc2)c1C(=O)N1CCOCC1 — higher, 0.967%
- O=C(COc1ccc(/C=N/NC(=O)c2ccc(O)cc2)cc1)Nc1ccc([N+](=O)[O-])cc1 — lower, -5.7%
- O=C(NCc1ccco1)O[C@@H]1C(=O)c2cc(Br)ccc2O[C@H]1c1ccc2c(c1)OCO2 — lower, -7.84%
- Cc1ccc(Nc2nnc(SCC(=O)c3cc4ccccc4o3)s2)cc1C — lower, -14.9%
- O=C(CSc1nnc(Nc2ccccc2)s1)Nc1cccnc1Cl — higher, -3.17%
- Cc1nn(Cc2ccccc2)c(C)c1C(=O)NCCN1C(=O)S/C(=C\c2ccc(F)cc2)C1=O — lower, -19.6%
- COc1cccc(/C=N/Nc2ncc(C(F)(F)F)cc2Cl)c1O — lower, -13.5%
- COc1cccc(/C=N\NC(=O)C2=NNC(=O)C2C)c1O (stereo not given) — lower, -11.9%
- O=C1CCC[C@@H]2CC(N3CCCCC3)C[C@@H]3CCN1[C@H]23 (stereo not given in full) — higher, -1.93%
- C=CCNC(=S)NNC(=O)COc1c(Cl)cc(Cl)cc1Cl — lower, -21.2%
- Cc1ccc(Cl)cc1N1CCN(C(=O)c2cccc3c(=O)c(C)c(-c4ccccc4)oc23)CC1 — higher, 0.844%
- O=C(c1ccc(S(=O)(=O)N2CCOCC2)cc1)N1CCN(c2ccccc2)CC1 — lower, -5.22%
- CCOC(=O)N1CCN(C(=O)CSc2ccc(Cl)cc2)CC1 — lower, -15.4%
- CC(NC(=O)c1ccc(Cl)cc1)C(=O)N1CCCCC1 (stereo not given) — higher, -4.27%
- O=C(C1CC1)N1CCN=C1SCc1ccc(Cl)cc1 — lower, -17.7%
- CC(=O)N1CCN(C(=O)c2cccc(S(=O)(=O)Nc3ccc(C)cc3)c2)CC1 — higher, 4.03%
- O=C(Nc1ccc(CSc2ccccc2)cc1)c1ccc(CN2CCOCC2)cc1 — lower, -8.57%
- COc1ccccc1N1CCN(C(=O)c2ccc(S(=O)(=O)N3CCCCC3)cc2)CC1 — lower, -4.4%

In the case of `S=c1[nH]nc(CSCc2ccc(Cl)cc2Cl)n1-c1ccccc1`, the Potency is reported as 3.16 µM (active).
`S=c1[nH]nc(-c2ccco2)n1/N=C/c1ccc(Br)s1` was tested, and the Potency was 2.82 µM (active).
In the case of `Oc1ccccc1/C=N/n1c(-c2cccs2)n[nH]c1=S`, the Potency is reported as 2.51 µM (active).
`S=c1[nH]nc(-c2ccccc2)n1/N=C/c1c[nH]c2ccccc12` was tested, and the Potency was 2 µM (active).
For `Cc1ccc(/C=N\n2c(-c3ccccc3)n[nH]c2=S)s1`, the Potency was 11.2 µM (active).
With `CCOc1ccc(/C=N/OCC(=O)NCc2cccs2)cc1` the Potency was 15.8 µM (active).
`Cc1cc(C)n(C(=O)CCNC(=O)c2ccccc2Cl)n1` was tested, and the Potency was 15.8 µM (active).
With `Cc1cnc(NC(=O)CSc2nnc(-c3ccc(Cl)cc3Cl)n2N)s1` the Potency was 25.1 µM (active).
In the case of `Cc1ccccc1-c1ccc(Nc2ccc(C(=O)N3CCOCC3)cc2)nn1`, the Potency is reported as 22.4 µM (active).
For `CC(C)c1ccc(Nc2nnc(SCC(=O)c3nnc(-c4ccccc4)o3)s2)cc1`, the Potency was 31.6 µM (active).
In the case of `COc1cccc(/C=N/NC(=O)c2[nH]nc3c2CCc2ccccc2-3)c1O`, the Potency is reported as 35.5 µM (active).
With `O=C(c1ccc(CSc2ccccc2)cc1)N1CCCCCC1` the Potency was 0.316 µM (active).
In the case of `CS(=O)(=O)Nc1ccc(C(=O)N2CCCC2)cc1`, the Potency is reported as 20 µM (active).
In the case of `O=C(c1ccc(S(=O)(=O)c2ccccc2)cc1)N1CCCCCC1`, the Potency is reported as 17.8 µM (active).
In the case of `CC1CCN(C(=O)c2ccc(CSc3ccc(Cl)cc3)cc2)CC1`, the Potency is reported as 0.891 µM (active).
